NS1 inh – blocks influenza NS1 protein function | Potency, µM (series often up to 46.1 µM), without a hit: at the top dose activity, positive = more growth | 270,000 compounds, 0.4% hits | AID 2326; note: potency is the fitted concentration of half-maximal effect; actives are rising curves; nearly all actives have a fitted effect of over 50% in size
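Compounds were scored for reversing the slow growth caused by influenza A NS1 in S. cerevisiae, measured by optical density at 600 nm. Assay medium contained 2% galactose at pH 6.0; NS1-free yeast of the same strain were the positive control.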
SARS PLP yeast – inhibitors of SARS-CoV papain-like protease in yeast. AID 485353. S. cerevisiae expressing SARS-CoV PLpro, growth rescue. 330,000 compounds, 0.19% hits. Potency, µM (titrated, usually from 32.9 µM), inactives show top-dose activity, positive = growth rescue, most hits filed as activators; note: potency is the fitted concentration of half-maximal effect; 0% is about no effect; nearly all actives have a fitted effect of over 55% in size
AMA1 RON2 block – inhibitors of Plasmodium falciparum AMA1-RON2 interaction | AlphaScreen AMA1-biotinylated RON2 peptide binding | Potency, µM (series often up to 58.2 µM), inactives show at the highest dose activity change, negative = inhibition, hits mostly inhibitors | 360,000 compounds, 0.2% hits | AID 720542; active = well fitted inhibition curve with a large enough effect; inconclusive = small, poorly fitted or top-dose-only effect; inactive = no such curve, though single readings can be large or run the other way;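 note: potency is the fitted concentration of half-maximal effect; 0% = vehicle wells and -100% = peptide control; nearly all actives have a fitted effect of over 45% in size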
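AMA1 (3D7) with his tag at 25 nM final met compounds first, then biotinylated RON2 peptide at 25 nM; detection used donor plus acceptor beads, 10 µg/mL apiece, read by AlphaScreen after 30 min at room temperature.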
Flu NS1 inh – influenza NS1 function inhibition validation | shares compounds with NS1 inh | influenza NS1 function cell assay, 15-point titration | activity change, negative = inhibition, % at 32.9 µM | 1,400 tested, under 10 active; note: 0% is about no effect
Starred values were filed as active, the others as inactive; ? = inconclusive; · = no result given; [ ] = dose if it differs, or a comment. In the library only some 0.65% were active in any assay of this set; here they are far more common. Unless noted, calls come from the whole dose curve.

SMILES | NS1 inh | SARS PLP yeast | AMA1 RON2 block | Flu NS1 inh
C=CCn1c(SCC(=O)N(CC)CC)nc(O)cc1=O | 2.51µM* | 2.3% | 10.3% | 1.5
COc1cc(/C=C2\SC(N)=NC2=O)ccc1OCC(=O)Nc1ccccc1C | · | -1.4% | -15.3% | ·
CC12CCC(C(=O)N/N=C/c3ccc(O)cc3O)(OC1=O)C2(C)C (configuration not stated) | -2.4% | 10.2% | 55.6% | ·
COc1ccc(-c2cc(N3C(=O)Nc4ccccc4N3O)n[nH]2)cc1OC | 10.6% | 11.6% | -10.9% | ·
O=C(O)CCC(=O)N1CCc2cc(S(=O)(=O)NC3CCCc4ccccc43)ccc21 (configuration not stated) | 3.55µM* | 1.3% | 2.0% | 20.0
Cc1csc(SCC(=O)Nc2nncs2)n1 | ? | 1.9% | 4.8% | -22.0
CC(=O)N1CCOc2cc(S(=O)(=O)NCc3ccccc3Cl)c(Cl)cc21 | · | 3.4% | · | ·
CCCCN1CNC(=S)N(CCc2ccccc2)C1 | -12.9% | 28.3% | -1.3% | ·
COCCCn1c2nc3ccccc3nc2c2c(=O)n(Cc3ccc(Cl)cc3)cnc21 | -12.1% | -0.9% | -3.1% | ·
Oc1ccc(NC(=S)Nc2ccc(F)cc2)cc1 | -7.0% | -2.7% | 14.2% | ·
O=S(=O)(Nc1cccc(-c2ccc(N3CCCCCC3)nn2)c1)c1ccc(F)cc1 | 7.8% | 6.0% | -9.0% | ·
Cc1ccccc1N=C1SC(CC(=O)Nc2ccc3ccccc3c2)C(=O)N1Cc1ccccn1 (configuration not stated) | 14.1µM* | 7.6% | -1.4% | -13.0
COc1cccc(-c2nc(N3CCC(C)CC3)c3ccccc3n2)c1O | 20µM* | -8.2% | -20.6% | -28.9
NC(=S)N/N=C1\CC(c2ccc3c(c2)OCCCO3)Oc2ccc(F)cc21 (configuration not stated) | 2µM* | 1.0% | 6.8% | 0.8
O=C(CCCc1c[nH]c2ccccc12)NCc1ccccc1F | -11.5% | -2.2% | 0.0% | ·
COc1ccc(CN(C)C(=O)[C@H]2O[C@@H](n3cnc4c(N)ncnc43)[C@H](O)[C@@H]2O)cc1OC | · | · | -3.2% | ·
S=C(Nc1ccc(Oc2ccccc2)cc1)NC1CCCCCC1 | -25.3% | -58.7% | -0.8%[11.6 µM] | ·
CC(C)NC(=O)N(C)C[C@H]1Oc2ccc(NS(=O)(=O)c3ccccc3)cc2C(=O)N([C@H](C)CO)C[C@H]1C | · | 1.7% | 1.6% | ·
COC(=O)C1=C(C)NC2=C(C(=O)CCC2)C1c1cccs1 (configuration not stated) | ? | -2.2% | · | ·
CCSC[C@@H](N)C(=O)O | 3.5% | · | · | ·
CC1=C(C(=O)Nc2ccccc2)C(c2ccc[nH]2)n2ncnc2N1 (configuration not stated) | · | -2.4% | · | ·
Cc1onc(-c2ccccc2Cl)c1C(=O)N(Cc1nc(-c2ccccc2)no1)C1CCCCC1 | 10µM* | -3.2% | -7.4% | -22.9
Cc1ccccc1OCCn1cc(/C=C(\C#N)C(=O)NCc2ccco2)c2ccccc21 | 3.7% | 26.0% | -1.6% | ·
CC1(C)CC(=O)C(N=Nc2cc(Cl)c(Cl)c(Cl)c2)=C(O)C1 | -0.5% | -1.5% | 46.5% | ·
CCc1nnc(NC(=O)CSc2nc3cc(OC)ccc3cc2C)s1 | · | 0.6% | 1.7% | ·
SMILES | NS1 inh | SARS PLP yeast | AMA1 RON2 block | Flu NS1 inh
Cc1ccc(Cc2nnc(SCC(=O)Nc3ccccc3)n(N)c2=O)cc1 | · | -4.8% | 7.6% | ·
N#C/C(=C\c1cn(CCOc2ccccc2)c2ccccc12)C(=O)NCc1ccco1 | ? | 4.1% | 26.8% | -15.0
COc1ccc(-n2c(=S)[nH]c3cc(C(=O)NCc4ccccc4OC)ccc3c2=O)c(OC)c1 | 10.8% | 1.2% | 76.7% | ·
O=C(NCc1ccccc1)c1cc(C2COCCN2C(=O)c2cccs2)on1 (configuration not stated) | · | · | -4.8% | ·
COc1ccc(C=C(c2nc3ccccc3s2)c2nc3ccccc3s2)cc1O | 15.8µM* | 5.6% | -25.2% | -11.8
COCC(=O)Nc1ccc2nc3n(c(=O)c2c1)CCCCC3 | ? | -1.3% | -11.4% | -5.2
O=S(=O)(Nc1cccc(-c2ccc(N3CCCCCC3)nn2)c1)c1cccc(F)c1 | ? | 3.6% | -7.4% | -3.1
O=C(NCCCN1CCOCC1)C1CC(=O)N(C2CCCCC2)C1 (configuration not stated) | 1µM* | 37.9% | 6.4% | -20.1
CC(C)[C@@]1(NC(=O)[C@@H]2C[C@@H]3c4cccc5[nH]cc(c45)C[C@H]3N(C)C2)O[C@@]2(O)C3CCCN3C(=O)[C@H](Cc3ccccc3)N2C1=O (some centres not stated) | 5.62µM* | · | · | ?
Cc1cc(C)cc(N2C(=O)NC(=O)/C(=C\c3cccn3-c3ccccc3)C2=O)c1 | 6.9% | -41.9% | -27.7% | ·
Cc1cc(C(=O)CN(Cc2ccc(F)cc2)S(=O)(=O)c2ccc3c(c2)OCCO3)c(C)n1C | 11.2µM* | -11.0% | -23.8% | -16.3
COc1ccc2c(c1)c1c(C)c3cnccc3c(C)c1n2CCCN | -0.1% | · | · | ·
COc1ccccc1NC(=S)NNC(=O)c1nn(C)c(C)c1Cl | 3.8% | 7.9% | -9.0% | ·
CCc1cc2c(-c3ccccc3)cc(=O)oc2cc1OC(C)C(=O)O (configuration not stated) | 10µM* | -1.7% | -6.4% | 21.3
CNC(=S)N/N=C/c1cc(C)n(-c2ccc(Cl)c(Cl)c2)c1C | -7.3% | -43.2% | -2.1% | ·
O=C(Nc1ccccn1)c1ccc(S(=O)(=O)N2CCCCC2)cc1 | · | -0.9% | -1.0% | ·
O=C(CSc1nc2ccccc2c(=O)n1-c1ccccc1)N1CCc2ccccc2C1 | -31.7% | -23.6% | 4.4% | ·
O=C(Cc1ccccc1)NN=C1CCCC1 | · | · | 71.4% | ·
O=C(CSc1nnc(Cn2c(=O)sc3ccccc32)n1-c1ccccc1)N1CCCCCC1 | -10.8% | -12.2% | -10.4% | ·
CN1CCN(CCCNC(=O)C2CC(=O)N(C3CCCCC3)C2)CC1 (configuration not stated) | -3.7% | 0.4% | 2.8% | ·
COc1ccc(/C=N/n2c(COc3ccccc3)n[nH]c2=S)cc1OC | 4.0% | -0.9% | 86.6% | ·
C[C@@]12C(=O)N(CC3CC3)CC(=O)N1[C@H](/C=C/c1ccccc1)[C@@H]1C(=O)N(c3ccccc3)C(=O)[C@@H]12 | 19.0% | 3.4% | -6.3% | ·
Cc1ccc(OCCNC(=O)CCNS(=O)(=O)c2ccc(C)cc2)cc1 | · | -3.5% | -5.5% | ·
CCOc1ccc(Nc2oc(-c3ccco3)nc2C#N)cc1 | -15.3% | -10.3% | -3.0% | ·
Cc1ccc(N=Cc2c(O)c3ccccc3oc2=O)cc1F | 23.9% | 13.3% | -1.3% | ·
CC1OC(OC2CC(O)C3(CO)C4C(O)CC5(C)C(C6=CC(=O)OC6)CCC5(O)C4CCC3(O)C2)C(O)C(O)C1O (configuration not stated) | · | · | -3.6% | ·
COc1ccc(Nc2cc(O)c3ncccc3c2)cc1 | · | -24.0% | · | ·
S=c1[nH]nc(-c2cccc(Cl)c2)n1Cc1ccccc1 | -0.4% | 2.6% | 25.1% | ·
COc1ccc(-n2c(=S)[nH]c3cc(C(=O)NCc4ccco4)ccc3c2=O)c(OC)c1 | 12.6µM* | 12.7% | 84.0% | 4.1
O=C(C1CCC1)N1CCc2cc(S(=O)(=O)NC3CCCc4ccccc43)ccc21 (configuration not stated) | 6.3% | -7.3% | 0.4% | ·

Source: PubChem BioAssay (National Center for Advancing Translational Sciences (NCATS))
